Compounds without any hit were thinned out: in the full panel of roughly 83,000, 20% have a hit.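 96-well plates, one dose, 48 hours. Percent growth reported; active if below 10.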 A number with no mark means an inactive call. Calls of active or inactive are those of the source.
What was measured:
Test in all cases: NCI-60 one-dose screen, 48 h (100 = growth as untreated, 0 = no growth, -100 = all killed)
Settings in all cases: 10 µM unless noted
[1] = tested on: T-47D breast
[2] = tested on: BT-549 breast
[3] = tested on: MDA-MB-435 melanoma
[4] = tested on: SW-620 colon
[5] = tested on: MCF7 breast
[6] = tested on: HCT-116 colon
[7] = tested on: HCC-2998 colon
[8] = tested on: KM12 colon

| Compound | growth [1] | growth [2] | growth [3] | growth [4] | growth [5] | growth [6] | growth [7] | growth [8] |
| --- | --- | --- | --- | --- | --- | --- | --- | --- |
| C#CC(F)(F)[C@]1(O)CC[C@H]2[C@@H]3CCC4=CC(=O)CCC4=C3[C@@H](c3ccc(C4CC4)cc3)C[C@@]21C | 17.5% | 73.1% | 85.1% | 18.5% | 36.9% | 75.8% | 92% | 6.36% (active) |
| COc1ccc(-c2cc(-c3ccc(Nc4ccnc5cc(Cl)ccc45)cc3)nc(N3CCOCC3)n2)cc1 | -23% (active) | 45.8% | 10.1% | 8.98% (active) | 22.7% | 52.8% | 98.8% | 44.9% |
| O=C(Cc1ccccc1Nc1c(Cl)cccc1Cl)NN1C(=O)/C(=C/c2ccc(Br)cc2)SC1=S | 107% | 105% | 107% | 98.5% | 100% | 103% | 106% | 107% |
| CCOC(=O)n1cc(-c2nonc2-c2cn(C)c3ncccc23)c2ccccc21 | 15.2% | 87.9% | 50.2% | 76.6% | 35% | 80.4% | 89.6% | 66.5% |
| O=C1OCC2=C1C(c1ccncc1)c1cc3c(cc1N2CCO)OCO3 (stereo not drawn) | 91.1% | 112% | 96.7% | 93.4% | 96.3% | 107% | 103% | 97.8% |
| COc1ccc(/C=C\c2cc(OC)c(OC)c(OC)c2)cc1OCC(=O)Nc1ccc2nc(C)sc2c1 | 6.4% (active) | 38% | -3.48% (active) | 38% | 20.6% | 23.4% | 86.1% | 19% |
| O=C1c2cc3c(cc2-c2c1c1ccc(F)cc1c(=O)n2CCCNCCO)OCO3 | -17.7% (active) | -20% (active) | -71.5% (active) | -41.5% (active) | -65.5% (active) | -43.1% (active) | -65.7% (active) | -29.9% (active) |
| O=C(N/N=C/c1c[nH]c2ccccc12)c1cc(-c2ccccc2)on1 | 77.2% | 90.3% | 94.8% | 102% | 79.1% | 90.6% | 92.9% | 92.3% |
| O=C1c2cc3c(cc2-c2c1c1ccc(F)cc1c(=O)n2C[C@H](O)[C@@H](O)[C@H](O)CO)OCO3 | -4.06% (active) | -21.3% (active) | -76.2% (active) | 7.68% (active) | 4.18% (active) | 9.8% (active) | -8.31% (active) | 7.39% (active) |
| NNCCc1ccc(NC(=O)CCCc2ccc(/C=C/C(=O)NO)cc2)cc1 | -5.44% (active) | 44.9% | 66% | 43.3% | 30.8% | 35.3% | 95.5% | 57.1% |
| C=CC(=O)Nc1cccc(-c2nc(SC)nc(NCc3ccccc3)c2C#N)c1 | 28.5% | 44.3% | 62% | 89% | 47.2% | 55.1% | 84.7% | 89.2% |
| O=c1ccccc(-c2ccc(Br)cc2)c1O | 26.7% | 23.8% | 25.8% | 26.8% | 14.3% | 18.6% | 41.5% | 24.6% |
| Cc1ccc(/C=C2\SC(=S)N(CC(=O)NCCCN3CCOCC3)C2=O)cc1 | 90.4% | 102% | 99.4% | 103% | 91.5% | 100% | 102% | 105% |
| COc1cccc(-c2nc3sccn3c2-c2ccnc(NCCCNS(=O)(=O)c3cccc(F)c3)c2)c1 | -8.47% (active) | 6.32% (active) | 12.2% | 50% | 24.8% | 20.8% | 64.7% | 23.2% |
| C=C1C(=O)O[C@H]2[C@H]1CC/C(COC(=O)c1cc3cc(OC)ccc3[nH]1)=C\CC[C@@]1(C)O[C@@H]21 | -60.6% (active) | -55.3% (active) | -91.9% (active) | -75.7% (active) | -61.3% (active) | -94.8% (active) | -74.2% (active) | -67.9% (active) |
| C#Cc1cccc(NC(=O)c2ccccc2NC(=O)CCl)c1 | 77.7% [8.25 µM] | 61.6% [8.25 µM] | 89.9% [8.25 µM] | 79.5% [8.25 µM] | 67.9% [8.25 µM] | 49.4% [8.25 µM] | 99.2% [8.25 µM] | 99.7% [8.25 µM] |

| Compound | growth [1] | growth [2] | growth [3] | growth [4] | growth [5] | growth [6] | growth [7] | growth [8] |
| --- | --- | --- | --- | --- | --- | --- | --- | --- |
| O=S(=O)(Nc1ccc(Br)c(Cl)c1)c1ccc(-c2cnc(C3CC3)o2)cc1 | 30.9% | 38.3% | -17.1% (active) | 19.3% | 11.7% | 19.5% | 45.9% | 33.8% |
| CCNC(=O)Oc1ccc(/C(=C(\C)c2ccc(Cl)cc2)c2ccc(OCCN(CC)CC)cc2)cc1 | 25.5% | 68.8% | 25% | 2.28% (active) | 16.5% | 38.6% | 51% | 37.5% |
| COc1cc(-c2nn(C)nc2-c2cc3ccccc3s2)cc(OC)c1OC | 56.5% | 18.8% | -41% (active) | 26.7% | 17% | 15.9% | 49.4% | 19.5% |
| Cn1cc(C(=O)c2nc(-c3c[nH]c4ccc(Br)cc34)no2)c2cc(F)ccc21 | 89.7% | 95.7% | 100% | 95.3% | 82.1% | 104% | 97.5% | 96.3% |
| COC(=O)[C@@H]1CCCN1C(=O)[C@@H]1CCCN1C(=O)[C@H](Cc1ccccc1)NC(=S)Nc1cc(C(F)(F)F)cc(C(F)(F)F)c1 | 92.3% | 81.1% | 86.5% | 93% | 67.1% | 69% | 93.3% | 45.1% |
| COc1cc(/C=C/c2cc(/C=C/c3ccc(O)c(OC)c3)n(-c3c(C)cccc3C)c(=O)n2)ccc1O | -4.26% (active) | -18.1% (active) | 2.28% (active) | 7.79% (active) | 1.69% (active) | 8.26% (active) | 24.1% | 11.6% |
| Cc1ccc(C2Oc3ccccc3C3CC(c4cccs4)=NN32)cc1 (stereo not drawn) | 94.7% | 86.6% | 103% | 102% | 80.4% | 99.9% | 98.7% | 94.3% |
| COc1ccc(C2CC(c3ccc4ccccc4c3)=NN2/C=C2\SC(=S)N(NC(=O)Cc3ccccc3Nc3c(Cl)cccc3Cl)C2=O)cc1 (stereo not drawn) | 19.2% | 30% | -49.8% (active) | 22.6% | 22.5% | 18.6% | 31.2% | 16% |
| CCN1CCN(c2nc(NCCCNc3ccnc4cc(Cl)ccc34)c3ccccc3n2)CC1 | -4.69% (active) | 68.7% | -81.7% (active) | 9.73% (active) | 23.2% | 20.7% | 21.9% | 29.3% |
| Cc1ccc(C2=NN3C(C2)c2cc(Br)ccc2OC32CCN(Cc3ccccc3)CC2)o1 (stereo not drawn) | 86.6% | 92.4% | 94% | 97.2% | 77.3% | 99.6% | 97.9% | 95.4% |
| O=C(O)c1c(=O)cccc2ssc12 | -43% (active) | 20.2% | 23.3% | -34.4% (active) | -17% (active) | 2.36% (active) | 13.5% | 3.59% (active) |
| CC(=O)c1cc2c(N)c(C(=O)Nc3cccc4ccccc34)sc2nc1C | 42.7% | 46.5% | -34% (active) | 17.8% | 22.1% | 29.3% | 37.1% | 22% |
| Nc1nc2ncc(CCNc3ccc(C(=O)O)cc3)nc2c(=O)[nH]1 | 115% | 124% | 112% | 110% | 110% | 104% | 117% | 111% |
| CC(=O)c1cc2c(N)c(C(=O)Nc3ccccc3)sc2nc1C | 99.5% | 67.3% | -29.3% (active) | 69.4% | 59.8% | 102% | 79.4% | 75.1% |
| COc1cc2c(cc1-c1c(C)noc1C)ncc1nc(-c3ccccn3)n([C@H](C)COC(F)F)c12 | 35.2% | 57.7% | 46.4% | 65.1% | 19.7% | 35.5% | 49% | 47.4% |
